According to PubChem BioAssay AID521 (Sanford-Burnham Center for Chemical Genomics, 2006):
Several values for one entry are separate records, joined by “and”; a condition that tells them apart may be missing. Equal entries are not always repeated. The campaign covered roughly 110,000 compounds. About 730 (0.66%) were called active. No stated cut-off is given here; in the data, active means inhibition above about 50%; inconclusive means no clear call, values can overlap the other calls; inactive means below that. Many of the other results were omitted from the sample, so actives are more common in it than they were. More than one record can exist for a structure, and the calls need not agree.

molecular target: Tyrosine-protein phosphatase non-receptor type 7 (Homo sapiens) (UniProt P35236); assay: inhibitors of human HePTP phosphatase, primary screen, biochemical, absorbance, leukemia target (AID 521); conditions: recombinant HePTP phosphatase activity, OD absorbance; at 20 µM; stronger effect = higher value;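 further: plate controls were vehicle for no effect and reference inhibitor for full effect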
Sequence (P35236 whole entry, looked up): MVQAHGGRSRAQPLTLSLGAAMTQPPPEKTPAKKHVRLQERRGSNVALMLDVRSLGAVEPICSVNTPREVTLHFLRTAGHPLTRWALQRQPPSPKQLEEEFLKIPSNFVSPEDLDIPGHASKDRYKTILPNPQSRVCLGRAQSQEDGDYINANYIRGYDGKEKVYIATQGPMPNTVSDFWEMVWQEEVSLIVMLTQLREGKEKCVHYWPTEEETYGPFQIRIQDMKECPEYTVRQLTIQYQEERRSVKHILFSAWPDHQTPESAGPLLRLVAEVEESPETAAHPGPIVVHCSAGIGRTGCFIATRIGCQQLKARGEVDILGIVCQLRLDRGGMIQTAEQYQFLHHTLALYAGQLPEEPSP

inhibition, active:
Cc1ccc(NC(=O)c2cnn(-c3ccccc3)c2NC(=O)c2ccccc2Cl)cc1C 103%
CCOc1cc(C(=O)Nc2cccc(F)c2)cc(OCC)c1OCC 104%
Cc1ccc(-c2cc(C(=O)NCc3ccccc3)c3ccccc3n2)o1 53.4%
Cc1cccc(C(=O)Nc2cccc(NC(=O)COc3ccccc3Cl)c2)c1 105%
Cc1ccc(-c2cc(C(=O)N3CCCCCC3)c3ccccc3n2)o1 78.1%
Cc1c(C#N)c2nc3ccccc3n2c(=O)/c1=C\c1c(O)n(-c2ccc(Br)cc2)[nH]c1=O 103%
N#C/C(=C/c1cc(Cl)c(O)c(Cl)c1)C(=O)Nc1cccc(Br)c1 102%
Cc1[nH]n(-c2ccccc2)c(=O)c1C(c1ccc(C(F)(F)F)cc1)c1c(C)[nH]n(-c2ccccc2)c1=O 104%
COc1ccc(CCNC(=O)COc2cc(C)c(Cl)c(C)c2)cc1OC 103%
N#CC1=C(N)n2c(s/c(=C\c3ccc4c(c3)OCO4)c2=O)=C(C#N)C1c1ccc2c(c1)OCO2 (configuration not stated) 86.3%
COc1cc(/C=C2\C(=O)NC(=S)N(c3cccc(Br)c3)C2=O)c([N+](=O)[O-])cc1OC 102%
Cc1ccc(S(=O)(=O)N(CC(O)CN(C)C)c2cccc3ccccc23)cc1 (configuration not stated) 104%

inhibition, 103% (active) and 14.1% (inactive):
CCOc1ccccc1C(=O)NCc1ccco1

inhibition, inactive:
COc1cccc(C(O)c2nc3ccccc3n2C)c1 (configuration not stated) -6.5%
COc1ccc(NC(=O)c2cccc(N3C(=O)c4ccc(C(=O)Nc5ccc(OC)cc5)cc4C3=O)c2)cc1 -8.7%
COC(=O)c1ccc(C(=O)Nc2cc(Cl)ccc2Cl)cc1NC(=O)c1ccccc1C -11.5%
COCCNC(=O)/C(=C/c1ccc(-c2cc(Cl)ccc2Cl)o1)NC(=O)c1ccc(C)cc1 5.9%
O=C(NC(=S)Nc1ccc(-c2nc3cc(Cl)ccc3o2)cc1)c1ccco1 4.7%
O=C(c1ccc2c(c1)OCO2)N1CCNc2ccccc2C1 7.3%
COC(=O)c1ccccc1NC(=O)c1cncc(Br)c1 5.5% and 4.4%
O=[N+]([O-])c1ccc(C2Nc3ccc(OC(F)(F)F)cc3C3C=CCC32)cc1 (configuration not stated) -9.1%
O=C(COc1ccc2ccccc2c1Br)c1ccc(Br)cc1 3%
CSc1nc(N)c(C#N)c(-c2ccccc2Cl)c1C#N -5.7%
Cc1ccc(C(=O)N/C(=C\c2sccc2C)C(=O)NCC(C)C)cc1 8.2%
O=C(NCc1ccccn1)C(=O)Nc1ccc(Br)cc1 7.9%
COc1ccc(OC)c(N(CC(=O)Nc2cccc(Cl)c2)S(=O)(=O)c2ccc(OC)c(OC)c2)c1 -8.4%
ONC(=Nc1ccc2c(c1)OCO2)C(=Nc1ccc2c(c1)OCO2)NO -7.5%
O=C1NN(c2ccccc2)C(=O)/C1=C/c1ccc(-c2cccc(C(=O)O)c2)o1 18.1%
CC(C)(C)CC(C)(C)NC(=O)CSc1nc2ccccc2s1 5.4%
COc1ccc(-c2nc(-c3ccccc3)no2)c(OC)c1 16.7%
CCOc1ccc(NC(=S)NC(NC(=O)c2cccc(C)c2)C(Cl)(Cl)Cl)cc1 (configuration not stated) 4.6%
Cc1ccc(OCC(=O)NCc2ccc(F)cc2)c(Br)c1 0%
CCOCC(=O)Nc1sc2c(c1C(=O)OCC)CCCC2 3.2%
CCOc1cc(/C=N/NC(=O)CC2C(=O)NN=C2C)ccc1O (configuration not stated) -5.5%
O=C(Nc1cccnc1)c1cnn2c1NC(c1ccco1)CC2C(F)(F)F (configuration not stated) 0.1%
Cc1ccc(N2NC(=O)/C(=C/c3ccc(O)c(O)c3)C2=O)cc1C -5.6%
CCOc1ccccc1NC(=O)c1c(NC(=O)c2ccco2)sc2c1CCC(C)C2 (configuration not stated) 4.6%
COc1ccc2ccccc2c1/C=N/NC(=O)c1cc(C)[nH]n1 0.2%
O=c1[nH]c2ccc(Br)cc2c(-c2ccccc2)c1C1=NNC(c2ccc([N+](=O)[O-])cc2)C1 (configuration not stated) 7.3%
COc1ccc(/C=C2\C(=O)NC(=S)N(c3ccc(Br)cc3)C2=O)cc1 8.6%
COc1cc(/C=C2/SC(=S)N(C)C2=O)cc([N+](=O)[O-])c1O 6.6%
CCOc1ccc2cc(S(=O)(=O)NCC3CCCO3)ccc2c1 (configuration not stated) 0.1%
O=C1c2ccccc2C(=O)c2c(NC3CCCCC3)cccc21 -14.5%
O=C(CN1C(=O)/C(=C/c2ccccc2F)SC1=S)Nc1ccccc1F -14.9%
CCOC(=O)C1=C(C)N=c2s/c(=C\c3ccc4c(c3)OCO4)c(=O)n2C1c1ccc(C)cc1 (configuration not stated) 1.8%
O=C(Cc1c(O)c2ccccc2[nH]c1=O)NCc1ccc(Cl)cc1 -5.2%
CCCC(NC(=O)c1ccccc1)C(=O)OCC(=O)Nc1sc2c(c1C(=O)OCC)CCCC2 (configuration not stated) 1.3%
COc1ccc(C(=O)Nc2ccccc2C(=O)NCc2ccco2)cc1 4.8%
O=[N+]([O-])c1ccc(C2SCCN2S(=O)(=O)c2ccc3ccccc3c2)cc1 (configuration not stated) 6.4%
Cc1ccc(N2C(=O)NC(=O)/C(=C\c3cccc(C)c3)C2=O)cc1 4.7%
COc1ccc(C(=O)Nc2nc(C34CC5CC(CC(C5)C3)C4)c(C)s2)cc1 -13.5%
COc1cc(OC)cc(C(=O)N/N=C(\C)CC(=O)Nc2ccccc2-c2ccccc2)c1 -23.1%
Cc1cccc(NC(=O)COc2cc(C)c(Cl)c(C)c2)c1C 2%
Cc1cc(N2C(=O)NC(=O)/C(=C\c3cn(C)c4ccccc34)C2=O)ccc1Br 4.9%
Cc1ccc(NC(=O)c2cc(-c3ccc(C)o3)nc3ccccc23)nc1 2.7%
O=C(/C=C/c1ccc([N+](=O)[O-])cc1)N1CCc2ccccc2C1 -1.1%
CN1CCN(CCCCOc2cccc3ccccc23)CC1 3.9%
COc1ccc(/C=C2\SC(=Nc3ccc(F)cc3)NC2=O)cc1OC 25.3%
CCN(C(=S)NC(=O)c1cccnc1)c1ccccc1 3.3%
CN(C)c1ccc(C2/C(=C(\O)c3ccccc3)C(=O)C(=O)N2CCCC(=O)O)cc1 (configuration not stated) 3.2%
CCOc1ccc(C(=O)Nc2ccc(O)c(-c3nc4ccccc4o3)c2)cc1[N+](=O)[O-] 7.1%
O=C(Cc1ccc(Cl)cc1)Nc1ccc(Cl)cc1C(=O)O 1.2%
O=C(CCc1ccccc1)Nc1ccc(Cl)cc1 5.1%
COc1ccc(CCNC(=O)COc2ccc(Br)cc2)cc1OC -20%
O=C(Nc1cccc(NC(=O)c2ccc(Cl)cc2Cl)c1)c1ccc(-c2ccc([N+](=O)[O-])cc2)o1 5.5%
Cc1cc(C)c2oc(-c3ccc(NC(=O)c4cc5ccccc5o4)cc3O)nc2c1 -0.1%
O=C(Nc1ccc(N2CCOCC2)cc1)c1ccc2c(c1)OCO2 -5.6%
CSc1ccc(-c2c(C#N)c(N)nc3c2c(C)nn3-c2ccccc2)cc1 2.8%
CCN(CC)c1ccc(C=C2C(=O)N(C)C(=O)N(C)C2=O)c(O)c1 -4.9%
c1ccc2c(OCCCN3CCOCC3)cccc2c1 -6.5%
Cc1cc(C)c(NC(=O)C(C)Sc2nnc(-c3cccc(F)c3)n2-c2ccccc2)c(C)c1 (configuration not stated) -3.5%
CC(=O)c1ccc(NS(=O)(=O)c2ccccc2[N+](=O)[O-])cc1 3%
O=C(NC(NC(=S)Nc1ccc(I)cc1)C(Cl)(Cl)Cl)c1cccc([N+](=O)[O-])c1 (configuration not stated) -2.4%
O=C(Nc1cccc(Br)c1)C(=O)NC1CCCC1 -7.9%
COc1ccc(C2SCCN2C(=O)c2cc3ccccc3oc2=O)cc1 (configuration not stated) -6.8%
COc1ccc(-c2noc(-c3ccc(Br)cc3)n2)cc1 -4.6%
O=C(NCc1ccco1)Nc1ccncc1 -1.8%
CC(C)(C)c1ccc(OCC(=O)Nc2cccc(NC(=O)c3ccccc3)c2)cc1 -1.7%
Cc1ccc(C)c(-c2cc(C(=O)NN)c3ccccc3n2)c1 5%
O=C(NC(=O)C(Cl)(Cl)Cl)Nc1ccc(Cl)c(Cl)c1 3.7%
CCOC(=O)c1ccc(N2NC(=O)/C(=C/c3ccc(Br)cc3)C2=O)cc1 6.5%
Nc1nonc1C(=O)N=Nc1c(O)[nH]c2ccccc12 -0.8%
CCOc1ccc(C(=O)Nc2ccc(I)cc2Cl)cc1[N+](=O)[O-] 3.7%
O=C1S/C(=C/c2ccc(-c3ccc(Cl)cc3Cl)o2)C(=O)N1c1ccccc1 -6.4%
O=C(Nc1ccc(OC(F)(F)F)cc1)c1cnn2c(C(F)(F)F)cc(-c3ccco3)nc12 0.1%
COc1cc(/C=C2\SC(=S)NC2=O)cc(Br)c1OCc1c(C)no[n+]1[O-] -10.3%
COc1ccc2nc(C)c(CCC(C)=O)c(Cl)c2c1 6.4%
O=c1oc2c3c4c(cc2cc1CCO)CCCN4CCC3 11.1%
Cc1[nH]n(-c2ccccc2)c(=O)c1/C=N/N(C)C -5.9%
N#Cc1c2c(c(N3CCN(CCO)CC3)n3c1nc1ccccc13)CCCC2 4.3%
CCOC(=O)c1c(N)sc(C)c1CC -13.6%
C/C(=C\C(=O)c1ccc(Br)cc1)Nc1ccccc1O -2%
